Screening data: PubChem BioAssay, Broad Institute
IDE exosite inh: insulin-degrading enzyme (human) exo-site inhibition | purified IDE, FL-6b probe fluorescence polarization; stronger effect = lower value | z-score at 20 µM | 17,000 compounds, 6.3% hits | AID 1259349;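 active = z-score of -3 or lower, meaning strong loss of probe binding signal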;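 also: His-tagged human IDE residues 42-1019 made in E. coli with 30 nM FL-6b probe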
Target sequence (P14735 42-1019 limits assumed): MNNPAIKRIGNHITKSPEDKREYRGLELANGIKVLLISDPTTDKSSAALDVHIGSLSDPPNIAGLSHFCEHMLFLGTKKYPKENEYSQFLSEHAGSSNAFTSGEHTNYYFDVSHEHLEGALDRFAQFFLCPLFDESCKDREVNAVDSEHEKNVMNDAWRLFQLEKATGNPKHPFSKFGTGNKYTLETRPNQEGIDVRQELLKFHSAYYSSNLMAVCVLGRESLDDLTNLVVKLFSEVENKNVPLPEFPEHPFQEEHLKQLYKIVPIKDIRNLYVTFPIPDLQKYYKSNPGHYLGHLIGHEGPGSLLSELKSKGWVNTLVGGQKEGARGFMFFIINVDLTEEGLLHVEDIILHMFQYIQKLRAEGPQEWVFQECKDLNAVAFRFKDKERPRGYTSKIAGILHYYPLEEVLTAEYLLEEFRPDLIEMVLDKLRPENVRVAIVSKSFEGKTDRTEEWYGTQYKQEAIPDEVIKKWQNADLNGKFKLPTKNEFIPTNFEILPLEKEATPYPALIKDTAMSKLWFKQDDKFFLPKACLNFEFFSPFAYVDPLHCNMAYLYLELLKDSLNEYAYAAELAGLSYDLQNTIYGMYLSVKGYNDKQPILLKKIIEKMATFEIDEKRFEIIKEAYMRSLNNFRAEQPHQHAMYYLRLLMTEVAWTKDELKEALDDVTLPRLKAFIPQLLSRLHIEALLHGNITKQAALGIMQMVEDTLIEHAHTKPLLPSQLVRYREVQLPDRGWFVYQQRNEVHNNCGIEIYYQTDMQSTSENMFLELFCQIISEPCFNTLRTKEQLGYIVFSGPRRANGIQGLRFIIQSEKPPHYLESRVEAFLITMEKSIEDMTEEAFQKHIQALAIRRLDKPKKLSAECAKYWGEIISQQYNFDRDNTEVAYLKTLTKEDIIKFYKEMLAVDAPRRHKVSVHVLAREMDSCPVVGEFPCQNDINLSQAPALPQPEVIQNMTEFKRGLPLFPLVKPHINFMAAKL
* = called active by the depositor; ! = not active in a repeat. The sample as a whole holds a higher share of hits than the screen did.

CN1[C@@H]2c3ccc(-c4cccnc4)c(=O)n3C[C@@H]2[C@@H](CO)[C@@H]1C(=O)N1CCc2ccccc2C1 was read as IDE exosite inh -0.67.
O=S(=O)(Cc1ccccc1)N1CCCCN2[C@H](C1)[C@@H](c1ccc(-c3cncnc3)cc1)[C@@H]2CO was read as IDE exosite inh 1.5.
`CN(C)CC#Cc1ccc([C@@H]2[C@H](C#N)N[C@@H]2CO)cc1` gave IDE exosite inh -0.91.
Screening C[C@H](NC(=O)C[C@H]1C[C@@H]2c3cc(NS(=O)(=O)c4ccc(F)cc4)ccc3O[C@@H]2[C@H](CO)O1)c1ccccc1 returned IDE exosite inh 0.69.
For CCC(=O)N1CC(=O)N2[C@@H](CO)[C@H](c3ccc(C#CCc4ccccc4)cc3)[C@@H]2C1 the results were IDE exosite inh -3.8*.
`Cc1ccccc1-c1ccc([C@H]2[C@@H](CO)N3CCCCN(S(=O)(=O)c4cn(C)cn4)C[C@@H]23)cc1` gave IDE exosite inh -3.4*.
`CCCN1C[C@@H](C)[C@H](OC)CN(C)C(=O)c2ccc(NS(=O)(=O)c3cn(C)cn3)cc2OC[C@@H]1C` gave IDE exosite inh -2.2.
For COc1ccc(-c2ccc(C3[C@@H]4CN(S(=O)(=O)c5ccccc5C)C[C@H]3N4)cc2)cc1 (stereo not given in full) the results were IDE exosite inh -0.84.
For CCCNC(=O)N1CC(=O)N2[C@@H](CO)[C@H](c3ccc(-c4cccc(C)c4)cc3)[C@@H]2C1 the results were IDE exosite inh -16*.
`CCCN(C[C@H]1N[C@H](CO)[C@@H]1c1ccccc1)C(=O)COC` gave IDE exosite inh 0.48.
For COc1cccc(C#Cc2ccc([C@@H]3[C@@H](C#N)N(C(=O)C4CCC4)[C@@H]3CO)cc2)c1 the results were IDE exosite inh 4.2.
Screening N#C[C@@H]1N[C@@H](CO)[C@H]1c1ccc(-c2ccccc2F)cc1 returned IDE exosite inh 2.1.
For COc1cccc(C#Cc2ccc([C@@H]3[C@@H](CO)N4C(=O)CN(C(=O)C5CC5)C[C@@H]34)cc2)c1 the results were IDE exosite inh -1.
For COCC(=O)N1CCCCN2[C@H](C1)[C@@H](c1ccc(-c3ccc(OC)cc3)cc1)[C@@H]2CO the results were IDE exosite inh 1.4.
Screening O=C(C[C@@H]1C=C[C@H](NS(=O)(=O)c2ccccc2)[C@@H](CO)O1)NCCN1CCCCC1 returned IDE exosite inh 2.1.
Screening O=C(c1ccccn1)N1C[C@@H]2N[C@H](C1)C2c1ccc(-c2ccccc2F)cc1 (stereo not given in full) returned IDE exosite inh -5.8*!.
COc1cccc(S(=O)(=O)N2CCCCN3[C@H](CO)[C@H](c4ccc(C#CC(C)C)cc4)[C@H]3C2)c1 was read as IDE exosite inh 1.3.
`CCS(=O)(=O)N1CC2(C1)[C@H](c1ccccc1)[C@H](CO)N2Cc1ccc(F)cc1` gave IDE exosite inh 0.32.
COC(=O)C[C@H]1C[C@H]2c3cc(N)ccc3O[C@H]2[C@H](CO)O1 was read as IDE exosite inh -1.
COCC#Cc1ccc([C@H]2[C@@H](CO)N3CCCCN(S(=O)(=O)c4ccc(OC)cc4)C[C@H]23)cc1 was read as IDE exosite inh 1.6.
For COc1ccccc1CNC(=O)C[C@H]1CC[C@H]2[C@@H](COC[C@@H](O)CN2Cc2ccc3c(c2)OCO3)O1 the results were IDE exosite inh -0.66.
For Cc1noc(C)c1S(=O)(=O)N(C)C[C@H]1OCCCC[C@H](C)Oc2ccc(NS(=O)(=O)c3cn(C)cn3)cc2C(=O)N([C@@H](C)CO)C[C@@H]1C the results were IDE exosite inh -0.11.
For COCC(=O)N1CCCCN2[C@H](C1)[C@@H](c1ccc(-c3cccc(C)c3)cc1)[C@@H]2CO the results were IDE exosite inh -5*.
O=C(C[C@@H]1C=C[C@@H](NC(=O)Nc2cccc(F)c2)[C@@H](CO)O1)NCC1CCCCC1 was read as IDE exosite inh -1.1.
Screening CC(=O)N1[C@@H](CO)[C@@H](c2ccccc2)[C@@H]1CN(CC(C)C)C(=O)c1ccccn1 returned IDE exosite inh 0.14.
Screening COc1cccc(-c2ccc([C@@H]3[C@H](CO)N4CCCCN(C(=O)c5ccc(F)cc5)C[C@@H]34)cc2)c1 returned IDE exosite inh 0.21.
COCC(=O)N1CCCCN2[C@H](CO)[C@@H](c3ccc(-c4cccc(C)c4)cc3)[C@H]2C1 was read as IDE exosite inh -0.66.
`C[C@H](CO)N1C[C@H](C)[C@@H](CN(C)S(C)(=O)=O)Oc2ccc(NC(=O)Nc3ccc(F)cc3)cc2CC1=O` gave IDE exosite inh 0.55.
Screening CN(C)C(=O)c1cccc(-c2ccc([C@@H]3[C@@H](CO)N4CCCCN(S(C)(=O)=O)C[C@@H]34)cc2)c1 returned IDE exosite inh -0.17.
For COCC(=O)NC[C@@H]1[C@@H](c2ccccc2)[C@@H](CO)N1C(=O)c1ccccc1 the results were IDE exosite inh 1.
`CCC(=O)N1CC(=O)N2[C@@H](CO)[C@@H](c3ccc(C#CCc4ccccc4)cc3)[C@@H]2C1` gave IDE exosite inh -7.4*.
C[C@H]1CN([C@@H](C)CO)C(=O)c2cc(NC(=O)C3CC3)ccc2O[C@H]1CN(C)S(=O)(=O)c1ccccc1 was read as IDE exosite inh 0.3.
`CN1c2ccc(Br)cc2[C@H]2[C@H](CCN2C(=O)CN2CCOCC2)[C@H]1CO` gave IDE exosite inh 2.6.
